# PubChem BioAssay (EPA / NIEHS)
# Calls of active or inactive are those of the source. How the source made its calls: active means hit-call score of the fitted dose curve at least 0.9, where 1 is the maximum; inactive means score below 0.9.
# Read-out: CYP3A5 (gene 1577)
# Assay: LTEA_HepaRG_CYP3A5: Life Technologies and Expression Analysis (LTEA) Assay for CYP3A5 using HepaRG (AID 2283493)
# Conditions: mRNA level, 48 h; actives raise or lower the signal
# Experimental: LTEA_HepaRG is a cell based, multiplexed-readout assay that uses HepaRG, a human liver cell line, with measurements taken at 48 hours after chemical dosing on a 96-well plate.LTEA_HepaRG_CYP3A5 is one of 102 assay component(s) measured in the LTEA HepaRG cell culture assay. It is a marker of NR mediated metabolism.Data from the assay component LTEA_HepaRG_CYP3A5 was analyzed into 1 endpoint. This assay endpoint, LTEA_HepaRG_CYP3A5, was analyzed with bidirectional fitting relative to DMSO as the negative control and baseline of activity. Using a type of inducible reporter, measures of mRNA induction for gain or loss-of-signal activity can be used to understand regulation of transcription factor activity. To generalize the intended target to other relatable targets, this assay endpoint is annotated to the cyp intended target family, where the subfamily is xenobiotic metabolism.
# A total of 1060 chemcials from the ToxCast library were tested in eight-point concentration-response experiments. Cell culture and cytotoxicity assays were conducted at Thermo Fisher Scientific's Custom Services facility (Madison, WI). A single lot of human HepaRG cells (Thermo Fisher Scientific, Frederick, MD) was used for the cell culture experiments. 96-well format collagen type I coated plates of human HepaRG cells were prepared using established methods. Briefly, cryopreserved HepaRG cells were thawed, plated at a density of approximately 100,000 cells/well in HepaRG Thaw, Plate, and General Purpose media (HPRG770, Thermo Fisher Scientific), and incubated for 48 hours. 0.5% DMSO was selected as vehicle control to balance the requisite need of DMSO in HepaRG cultures to maintain differentiation (for example, baseline metabolism, proportions of hepatocytes vs. cholangiocytes), while enabling further hepatic receptor pathway activation (for example, PXR and CAR) in response to chemical exposure. 48 hours after plating, the culture medium was replaced with HepaRG Serum-Free Incudtion Media. Cells were exposed to each test chemical in duplicate and maintained in CO2 incubators for another 48 hours. Chemical plates were thawed to room temperature and 200x concentrations of treatment groups were prepared. 8-point conentration-reponse curves were made with the highest exposure at 100 uM, followed by half-log dilutions, all in 0.5% DMSO. Each test plate contained variouse controls, induction positive controls (1mM phenobarbital), cytotoxicity positive controls ([…] aflatoxin B1), vehicle controls (0.5% DMSO), and total lysis controls (0.5% DMSO). Cell morphology images were taken using an Essen IncuCyte FLR automated microscope, with six 96-well plates imaged in about 24 minutes. Images were captured and exported and JPEG files. Spent culture media was transfered to black-well plates for the LDH assay, and remaining media was sorted at -80 C for later use. Cells were treated with RLT buffer and frozen until shipped for gene expression analysis. Total RNA was isolated from the cell suspension in 75 uL of Buffer RLT (Qiagen, Germantown, MD 20874) by Quintiles/Expression Analysis (Durham, NC) using a custom isolation procedure. Total RNA from each plate well was transferred to a preamplification plate. Fluidigm's 96.96 Dynamic ArrayTM (Fluidigm, Amsterdam, the Netherlands) technology was used for gene expression analyses by quantitative reverse transcription polymerase chain reaction (qRT-PCR, performed by Quintiles/Expression Analysis, Durham, NC)89. Standard TaqManTM Assays (Applied Biosystems/ThermoFisher Scientific, Foster City, CA) were used to assess the expression of 93 genes selected based on their selectivity and sensitivity to important hepatic receptors known to be modulated by environmental chemicals; importance in human hepatocyte functionality; and hepatotoxicity. […]
Structure (SMILES),outcome,AC50
CCSC(=O)N(CC)C1CCCCC1,inactive,
ClC(Cl)=C(c1ccc(Cl)cc1)c1ccc(Cl)cc1,inactive,
CCOC(=O)C(O)(c1ccc(Cl)cc1)c1ccc(Cl)cc1,inactive,
C1CC2OC2CC1C1CO1 (stereo not given),inactive,
CC(C)(c1ccccc1)c1ccc(O)cc1,inactive,
CC1=C2C[C@H]3[C@@H](CC=C4C[C@@H](O)CC[C@@]43C)[C@@H]2CC[C@]12O[C@@H]1C[C@H](C)CN[C@H]1[C@H]2C,inactive,
Oc1ccc(Cl)cc1Cl,inactive,
O=C(NC(=O)c1cc(F)c(F)cc1Cl)Nc1cc(F)ccc1N1CCC(C(=O)O)CC1,inactive,
O=S(=O)(O)C(F)(F)C(F)(F)C(F)(F)C(F)(F)C(F)(F)C(F)(F)F,inactive,
COc1ccc(O)c(C(C)(C)C)c1,inactive,
ClC1=C(Cl)[C@]2(Cl)[C@@H]3[C@@H]4C[C@@H]([C@H]5O[C@@H]45)[C@@H]3[C@@]1(Cl)C2(Cl)Cl,inactive,
c1ccc(-c2ccccc2)cc1,inactive,
O=C(NC(=O)c1c(F)cccc1F)Nc1cc(Cl)c(OC(F)(F)C(F)F)c(Cl)c1,inactive,
ClC1=C(Cl)[C@]2(Cl)[C@@H]3[C@@H](Cl)[C@H]4O[C@H]4[C@@H]3C1(Cl)C2(Cl)Cl,inactive,
CO/C=C(/C(=O)OC)c1ccccc1COc1cccc(C(F)(F)F)n1,,12.1 µM (active)
CCC(C)(CC)c1cc(NC(=O)c2c(OC)cccc2OC)on1,inactive,
CCC(=O)O[C@H]1CC[C@H]2[C@@H]3CCC4=CC(=O)CC[C@]4(C)[C@H]3CC[C@]12C,inactive,
CCOP(=S)(OCC)SCSC(C)(C)C,,2.83 µM (active)
CCCCCCCCCc1ccc(O)cc1,inactive,
Oc1c(Cl)c(Cl)c(Cl)c(Cl)c1Cl,,10.6 µM (active)

Structure (SMILES),outcome,AC50
Nc1ccc(-c2ccc(N)cc2)cc1,inactive,
C[C@]12CCC(=O)C=C1CC[C@@H]1[C@@H]2CC[C@]2(C)C(=O)CC[C@@H]12,,50 µM (active)
COS(=O)(=O)OC,inactive,
N#Cc1ccc(N(CC(N)=O)CC(F)(F)F)cc1C(F)(F)F,inactive,
C=CC(N)=O,inactive,
O=C(N[C@H]1CN2CCC1CC2)c1cc2ccoc2cn1,inactive,
Clc1ccc(Cl)cc1,inactive,
CN(C)CCO,inactive,
Cc1cc(O)ccc1Cl,inactive,
C[C@]12CCC(=O)C=C1CC[C@@H]1[C@@H]2CC[C@@]2(C)[C@H]1CC[C@]2(C)O,inactive,
CCC(C)(c1ccc(O)cc1)c1ccc(O)cc1,inactive,
O=C(O)C(F)(F)C(F)(F)C(F)(F)C(F)(F)C(F)(F)F,inactive,
CCNc1nc(NC(C)C)nc(SC)n1,inactive,
CCC(C)c1cc([N+](=O)[O-])cc([N+](=O)[O-])c1O (stereo not given),,15.5 µM (active)
Cc1ccc(O)c(C)c1,inactive,
CN(C)c1nc(=O)n(C2CCCCC2)c(=O)n1C,inactive,
O=C(O)C(F)(F)C(F)(F)C(F)(F)C(F)(F)C(F)(F)C(F)(F)C(F)(F)C(F)(F)F,inactive,
Oc1ccc(C(c2ccc(O)cc2)(C(F)(F)F)C(F)(F)F)cc1,,80.2 µM (active)
Cc1cccc(C)c1N,inactive,
Clc1ccc(C(Cl)(Cl)Cl)cc1,inactive,
